# Several values for one entry are separate records, joined by “and”; a condition that tells them apart may be missing. Identical values can stand only once. Inconclusive results are not listed. Entries that show only a call come without a potency. The source holds several records for some structures; these can differ, active in one and inactive in another. Activity calls are given as the source filed them. Unless noted, calls follow the shape of the dose curve; as a rule, active = well fitted curve in the direction sought with a large enough effect in the repeat runs; inconclusive = weak or mixed curves; inactive = no such curve, though single readings can be large; an effect the other way counts as inactive or inconclusive.
# Columns and labels:
# [1] = target: Estrogen receptor beta (Homo sapiens) (UniProt Q92731); assay: qHTS assay to identify small molecule agonists of the estrogen receptor beta (ER-beta) signaling pathway (AID 1259377; active = well fitted activation curve with a large enough effect in the signal ratio in the repeat runs, not every such curve was filed as active; the % refers to the signal ratio)
# In short: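 Beta-lactamase reporter readout: fluorescence of LiveBLAzer B/G FRET substrate after 2 h at room temperature, following 16 h compound treatment of ER-beta-UAS-bla HEK293T cells at 37C in 2% charcoal-stripped FBS medium.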
# [2] = target: Estrogen receptor beta (Homo sapiens) (UniProt Q92731); assay: qHTS assay to identify small molecule antagonists of the estrogen receptor beta (ER-beta) signaling pathway (AID 1259378; active = well fitted inhibition curve with a large enough effect in the signal ratio in the repeat runs, not every such curve was filed as active; the % refers to the signal ratio; also: potency is read from the fitted curve at half-maximal effect)
# In short: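 Antagonist mode: compounds added to beta-lactamase reporter HEK293T ER-beta-UAS cells stimulated with E2 (1nM final), 16 hr at 37C. LiveBLAzer B/G FRET substrate, 2 hours room temperature, fluorescence read-out.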
# [3] = qHTS assay to identify small molecule agonists of the androgen receptor (AR) signaling pathway in the presence of an antagonist - cell viability counter screen (AID 1259379); also: nearly all actives have a fitted effect of over 25% in size; also: potency is read from the fitted curve at half-maximal effect
# In short: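 Each compound was tested at 15 concentrations on MDA-kb2 cells in the presence of 3.0uM nilutamide. Viability was measured by CellTiter-Fluor fluorescence after a 16 hr incubation at 37C in a CO2-free atmosphere.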
# [4] = qHTS assay to identify small molecule agonists of the estrogen receptor beta (ER-beta) signaling pathway - cell viability counter screen (AID 1259380); also: nearly all actives have a fitted effect of over 30% in size; also: potency is read from the fitted curve at half-maximal effect
# In short: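 Compounds dissolved in DMSO were pin-transferred onto ER-beta-UAS-bla HEK293T cells that had settled 6 hr, and exposure ran 16 hr at 37C. Following the reporter read, CellTiter-Glo luminescence after 30 min at room temperature indicated cytotoxicity.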
# [5] = qHTS assay to identify small molecule antagonists of the estrogen receptor beta (ER-beta) signaling pathway - cell viability counter screen (AID 1259382); also: nearly all actives have a fitted effect of over 55% in size; also: potency is read from the fitted curve at half-maximal effect
# In short: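 CellTiter-Glo ATP luminescence measured after the LiveBLAzer read in the same wells; ER-beta-UAS-bla HEK293T cells, 16 hr compound treatment with 1nM 17-beta-estradiol agonist at 37C, 5% CO2.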
# [6] = target: Estrogen receptor (Homo sapiens) (UniProt P03372); assay: qHTS assay to identify small molecule agonists of the estrogen receptor alpha (ER-alpha) signaling pathway in the presence of an antagonist (AID 1259383; calls by dose curve; also: top concentration of the series differs between compounds; nearly all actives have a fitted effect of over 15% in size)
# In short: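 Luminescent ERE-luciferase reporter, VM7Luc4E2 cells (endogenous ER-alpha); 10.0nM ICI-182,780 final; 15-point compound titration; 22hr at 37C; ONE-Glo, 30min RT.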
# [7] = qHTS assay to identify small molecule agonists or antagonists of the thyroid stimulating hormone receptor (TSHR) signaling pathway - wild type cell line counter screen (AID 1259384; calls by dose curve)
# In short: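 Counter screen in untransfected Hek293: compounds (15-point titration, triplicate) plus phosphodiesterase inhibitor Ro20-1724 added after 18 h plating; 30 min RT. Intracellular cAMP via competitive d2/cryptate immunoassay, 1 h incubation.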
# [8] = target: Thyrotropin receptor (Homo sapiens) (UniProt P16473); assay: qHTS assay to identify small molecule antagonists of the thyroid stimulating hormone receptor (TSHR) signaling pathway (AID 1259385; calls by dose curve; also: nearly all actives have a fitted effect of over 20% in size; also: potency is read from the fitted curve at half-maximal effect)
# In short: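 Antagonist mode: compound-treated TSHR-expressing HEK293 cells were stimulated with 1.5 ng/mL TSH (final) in presence of Ro20-1724 for 30 min at RT. HTRF cAMP detection after 1 h; each compound tested at 15 concentrations, triplicate.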
# [9] = qHTS assay to identify small molecule agonists of the estrogen receptor alpha (ER-alpha) signaling pathway in the presence of an antagonist - cell viability counter screen (AID 1259386);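 also: cells exposed to compounds for 22 h at 37 °C before the viability read; nearly all actives have a fitted effect of over 30% in size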; also: potency is read from the fitted curve at half-maximal effect
# In short: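 Using estrogen-depleted VM7Luc4E2 cells, the 15-concentration compound series was applied together with 10.0nM ICI-182,780 and incubated 22hr at 37C/5% CO2. Cell viability was then scored by CellTiter-Fluor.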
# [10] = target: Progesterone receptor (Homo sapiens) (UniProt P06401); assay: qHTS assay to identify small molecule agonists of the progesterone receptor (PR) signaling pathway (AID 1346784; calls by dose curve; also: nearly all actives have a fitted effect of over 30% in size)
# In short: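 HEK 293T PR-UAS-bla reporter cells, 2% charcoal-stripped FBS; 6 hr settle at 37C/5% CO2, compound (DMSO) 16 hr, LiveBLAzer B/G FRET substrate 2 hr RT, fluorescence intensity read.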
# [11] = target: Progesterone receptor (Homo sapiens) (UniProt P06401); assay: qHTS assay to identify small molecule antagonists of the progesterone receptor (PR) signaling pathway (AID 1346795; active = well fitted inhibition curve with a large enough effect in the signal ratio in the repeat runs, not every such curve was filed as active; the % refers to the signal ratio; also: potency is read from the fitted curve at half-maximal effect)
# In short: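 Beta-lactamase reporter, HEK293T PR-UAS-bla line; 2% charcoal-stripped FBS; 6 hr pre-incubation, 37C/5% CO2. Compound + R5020 1 nM final, 16 hr. LiveBLAzer B/G FRET substrate, 2 hr RT; fluorescence intensity read.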
# [12] = qHTS assay to identify small molecule antagonists of the progesterone receptor (PR) signaling pathway - cell viability counter screen (AID 1346798); also: nearly all actives have a fitted effect of over 50% in size; also: potency is read from the fitted curve at half-maximal effect
# In short: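 Luminescence readout (CellTiter-Glo, 30 min, RT) of viability in PR-UAS-bla HEK293T cells exposed to compound and R5020 agonist for 16 hr at 37C, 5% CO2; run in the same wells as the beta-lactamase reporter read.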
# [13] = qHTS assay to identify small molecule agonists of the progesterone receptor (PR) signaling pathway - cell viability counter screen (AID 1346799; calls by dose curve; also: nearly all actives have a fitted effect of over 45% in size; also: potency is read from the fitted curve at half-maximal effect)
# In short: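 HEK293T PR-UAS-bla, 3,000 cells/well, 2% charcoal-stripped FBS; 6 h settle, compound 16 h at 37C/5% CO2; LiveBLAzer 2 h RT, then CellTiter-Glo 30 min RT, luminescence read.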
# [14] = qHTS assay to identify small molecule antagonists of the TGF-beta/Smad signaling pathway - cell viability counter screen (AID 1346824); also: nearly all actives have a fitted effect of over 50% in size
# In short: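 Cytotoxicity counter-screen run in the same wells as the beta-lactamase Smad reporter read: CellTiter-Glo luminescence after 30 min at room temperature. HEK 293T SBE-bla cells had 5 hr compound exposure at 37 C with TGF-beta1 (0.25 ng/mL stock).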
# [15] = qHTS assay to identify small molecule agonists of the TGF-beta/Smad signaling pathway - cell viability counter screen (AID 1346829); also: nearly all actives have a fitted effect of over 45% in size; also: potency is read from the fitted curve at half-maximal effect
# In short: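 CellTiter-Glo luminescence readout; SBE-bla HEK 293T cells, overnight plating, compound 5 hr at 37 C/5% CO2, then bla substrate 2 hr RT, then CellTiter-Glo 30 min RT.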
# [16] = qHTS assay to identify small molecule agonists of the TGF-beta/Smad signaling pathway (AID 1346859; active = well fitted activation curve with a large enough effect in the signal ratio in the repeat runs, not every such curve was filed as active; the % refers to the signal ratio; also: series mostly up to about 77 µM)
# In short: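 Read-out: fluorescence at 460 and 530 nm (405 nm excitation) after a 2 hr room-temperature incubation with beta-lactamase FRET substrate. SBE-bla HEK 293T cells had been treated with test compounds for 5 hr at 37 C.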
# [17] = target: Thyrotropin-releasing hormone receptor (Homo sapiens) (UniProt P34981); assay: qHTS assay to identify small molecule antagonists of the thyrotropin-releasing hormone receptor (TRHR) signaling pathway (AID 1346877; active = well fitted inhibition curve with a large enough effect in the repeat runs, not every such curve was filed as active; also: series mostly up to about 51 µM)
# In short: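 Calcium signal in dye-loaded TRHR/HEK293 cells; compounds added 5 min before TRH (1 nM final); fluorescence monitored 3 min at 1 s steps.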
# [18] = target: Thyrotropin-releasing hormone receptor (Homo sapiens) (UniProt P34981); assay: qHTS assay to identify small molecule agonists of the thyrotropin-releasing hormone receptor (TRHR) signaling pathway (AID 1346891; calls by dose curve;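 also: HEK293 cells expressing TRHR with calcium dye readout; series mostly up to about 58 µM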)
# In short: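 HEK293/TRHR cells, 1500 per well, 18 h 37 °C; Ca dye 2 h 37 °C; pin-tool compound addition (agonist mode); kinetic fluorescence 3 min, 1 s reads; 15 concentrations, triplicate.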
# [19] = Human pregnane X receptor (PXR) small molecule agonists, qHTS cell viability counter screen (AID 1346977); also: nearly all actives have a fitted effect of over 50% in size; also: potency is read from the fitted curve at half-maximal effect
# In short: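 Fluorescence read-out (CellTiter-Fluor) of viability in PXR-Luc HepG2 cells, multiplexed with the luciferase agonist read. Compounds in DMSO added after 5hr plating; 24hr total exposure at 37C, 5% CO2.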
# [20] = target: Androgen receptor (Homo sapiens) (UniProt P10275); assay: qHTS assay to identify small molecule agonists of the androgen receptor (AR) signaling pathway in the presence of an antagonist (AID 1259381; calls by dose curve; also: nearly all actives have a fitted effect of over 15% in size)
# In short: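 Plated MDA-kb2 cells (3,000/well) were pre-incubated 5hr, given nilutamide (3.0uM final) or buffer, then dosed with compounds in DMSO at 15 concentrations. Luciferase activity was quantified by luminescence after 16hr at 37C.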
# Thyrotropin-releasing hormone receptor (Homo sapiens), sequence (P34981 whole entry, looked up): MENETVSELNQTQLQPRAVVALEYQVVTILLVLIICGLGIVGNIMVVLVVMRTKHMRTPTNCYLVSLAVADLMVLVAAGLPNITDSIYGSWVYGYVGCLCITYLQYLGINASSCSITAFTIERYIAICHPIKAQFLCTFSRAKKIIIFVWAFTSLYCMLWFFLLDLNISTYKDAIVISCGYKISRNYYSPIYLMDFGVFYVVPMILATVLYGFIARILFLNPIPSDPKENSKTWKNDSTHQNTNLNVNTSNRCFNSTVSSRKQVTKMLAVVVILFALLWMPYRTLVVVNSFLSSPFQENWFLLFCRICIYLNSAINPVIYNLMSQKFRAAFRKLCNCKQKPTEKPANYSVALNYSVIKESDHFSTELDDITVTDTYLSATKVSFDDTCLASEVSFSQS
# Estrogen receptor (Homo sapiens), sequence (P03372 whole entry, looked up): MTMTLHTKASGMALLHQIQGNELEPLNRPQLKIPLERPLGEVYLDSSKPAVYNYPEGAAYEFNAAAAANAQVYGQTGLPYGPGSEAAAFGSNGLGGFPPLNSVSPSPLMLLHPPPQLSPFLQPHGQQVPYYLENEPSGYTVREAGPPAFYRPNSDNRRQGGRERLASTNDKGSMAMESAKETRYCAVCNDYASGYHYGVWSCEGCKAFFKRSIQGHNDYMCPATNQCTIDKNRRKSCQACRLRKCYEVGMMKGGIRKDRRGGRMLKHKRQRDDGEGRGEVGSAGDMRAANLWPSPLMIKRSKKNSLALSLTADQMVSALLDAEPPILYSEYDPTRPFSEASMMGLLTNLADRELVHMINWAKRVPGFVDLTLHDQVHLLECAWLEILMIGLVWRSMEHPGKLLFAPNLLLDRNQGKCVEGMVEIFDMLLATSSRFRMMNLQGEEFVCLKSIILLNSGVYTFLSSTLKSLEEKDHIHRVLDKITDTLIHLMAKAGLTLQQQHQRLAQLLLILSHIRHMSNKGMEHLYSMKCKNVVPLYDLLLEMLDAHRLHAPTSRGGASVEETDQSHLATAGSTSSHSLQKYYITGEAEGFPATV
# Progesterone receptor (Homo sapiens), sequence (P06401 whole entry, looked up): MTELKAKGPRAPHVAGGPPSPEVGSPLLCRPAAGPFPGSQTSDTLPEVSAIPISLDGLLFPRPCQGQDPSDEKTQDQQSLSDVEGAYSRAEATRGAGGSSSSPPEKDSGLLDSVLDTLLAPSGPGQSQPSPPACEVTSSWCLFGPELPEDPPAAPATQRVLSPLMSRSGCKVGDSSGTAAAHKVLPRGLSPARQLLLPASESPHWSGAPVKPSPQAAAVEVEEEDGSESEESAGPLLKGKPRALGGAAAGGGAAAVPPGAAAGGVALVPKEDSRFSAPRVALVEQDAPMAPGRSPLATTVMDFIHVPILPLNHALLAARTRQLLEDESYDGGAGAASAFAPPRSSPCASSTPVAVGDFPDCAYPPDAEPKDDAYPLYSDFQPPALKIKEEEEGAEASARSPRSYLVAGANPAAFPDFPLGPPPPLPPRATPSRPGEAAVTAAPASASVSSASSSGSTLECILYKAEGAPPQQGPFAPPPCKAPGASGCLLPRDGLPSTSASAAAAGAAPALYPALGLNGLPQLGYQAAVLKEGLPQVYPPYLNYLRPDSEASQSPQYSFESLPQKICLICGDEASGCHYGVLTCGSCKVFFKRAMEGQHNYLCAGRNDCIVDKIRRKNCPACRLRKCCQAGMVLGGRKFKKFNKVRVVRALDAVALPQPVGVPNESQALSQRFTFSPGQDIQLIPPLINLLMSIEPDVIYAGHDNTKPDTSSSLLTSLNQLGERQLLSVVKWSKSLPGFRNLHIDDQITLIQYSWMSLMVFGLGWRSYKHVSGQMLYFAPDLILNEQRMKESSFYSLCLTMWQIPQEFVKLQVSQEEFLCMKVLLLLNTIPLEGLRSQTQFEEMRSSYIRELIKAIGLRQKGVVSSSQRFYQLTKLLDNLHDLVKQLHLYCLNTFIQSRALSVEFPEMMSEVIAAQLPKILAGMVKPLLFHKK
# Estrogen receptor beta (Homo sapiens), sequence (Q92731 whole entry, looked up): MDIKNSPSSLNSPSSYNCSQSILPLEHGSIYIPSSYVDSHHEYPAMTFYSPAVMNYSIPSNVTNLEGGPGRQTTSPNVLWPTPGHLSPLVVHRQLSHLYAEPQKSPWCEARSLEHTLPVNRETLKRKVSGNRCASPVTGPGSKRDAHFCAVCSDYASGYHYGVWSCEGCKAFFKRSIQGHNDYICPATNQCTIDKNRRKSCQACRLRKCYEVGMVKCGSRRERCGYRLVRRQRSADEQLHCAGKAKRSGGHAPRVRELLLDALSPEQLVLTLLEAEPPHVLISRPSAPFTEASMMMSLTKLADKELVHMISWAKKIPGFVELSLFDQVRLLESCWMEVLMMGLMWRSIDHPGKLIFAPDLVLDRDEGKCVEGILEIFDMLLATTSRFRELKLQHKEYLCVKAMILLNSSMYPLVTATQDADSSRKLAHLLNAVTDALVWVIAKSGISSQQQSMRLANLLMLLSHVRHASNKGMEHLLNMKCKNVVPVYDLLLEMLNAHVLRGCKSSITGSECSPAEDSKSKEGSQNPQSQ
# Thyrotropin receptor (Homo sapiens), sequence (P16473 whole entry, looked up): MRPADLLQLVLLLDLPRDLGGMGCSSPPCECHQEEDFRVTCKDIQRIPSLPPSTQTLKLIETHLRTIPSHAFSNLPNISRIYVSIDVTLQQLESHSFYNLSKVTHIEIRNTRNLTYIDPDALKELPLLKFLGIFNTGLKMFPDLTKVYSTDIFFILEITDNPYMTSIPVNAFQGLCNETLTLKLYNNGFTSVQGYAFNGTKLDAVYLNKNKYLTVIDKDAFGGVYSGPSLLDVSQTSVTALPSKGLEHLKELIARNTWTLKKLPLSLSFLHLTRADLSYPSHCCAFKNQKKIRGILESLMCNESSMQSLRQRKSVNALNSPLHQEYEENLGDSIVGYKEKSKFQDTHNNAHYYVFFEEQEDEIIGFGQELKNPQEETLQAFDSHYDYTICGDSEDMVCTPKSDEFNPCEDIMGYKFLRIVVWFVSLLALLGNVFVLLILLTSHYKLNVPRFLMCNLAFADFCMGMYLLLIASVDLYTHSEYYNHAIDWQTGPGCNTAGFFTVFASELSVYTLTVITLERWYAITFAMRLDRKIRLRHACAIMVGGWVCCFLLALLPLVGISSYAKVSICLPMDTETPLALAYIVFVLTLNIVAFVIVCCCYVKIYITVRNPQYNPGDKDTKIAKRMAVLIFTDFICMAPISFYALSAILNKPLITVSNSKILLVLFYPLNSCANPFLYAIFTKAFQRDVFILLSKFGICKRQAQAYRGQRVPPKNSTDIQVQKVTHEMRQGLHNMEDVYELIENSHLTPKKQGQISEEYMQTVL
# Androgen receptor (Homo sapiens), sequence (P10275 whole entry, looked up): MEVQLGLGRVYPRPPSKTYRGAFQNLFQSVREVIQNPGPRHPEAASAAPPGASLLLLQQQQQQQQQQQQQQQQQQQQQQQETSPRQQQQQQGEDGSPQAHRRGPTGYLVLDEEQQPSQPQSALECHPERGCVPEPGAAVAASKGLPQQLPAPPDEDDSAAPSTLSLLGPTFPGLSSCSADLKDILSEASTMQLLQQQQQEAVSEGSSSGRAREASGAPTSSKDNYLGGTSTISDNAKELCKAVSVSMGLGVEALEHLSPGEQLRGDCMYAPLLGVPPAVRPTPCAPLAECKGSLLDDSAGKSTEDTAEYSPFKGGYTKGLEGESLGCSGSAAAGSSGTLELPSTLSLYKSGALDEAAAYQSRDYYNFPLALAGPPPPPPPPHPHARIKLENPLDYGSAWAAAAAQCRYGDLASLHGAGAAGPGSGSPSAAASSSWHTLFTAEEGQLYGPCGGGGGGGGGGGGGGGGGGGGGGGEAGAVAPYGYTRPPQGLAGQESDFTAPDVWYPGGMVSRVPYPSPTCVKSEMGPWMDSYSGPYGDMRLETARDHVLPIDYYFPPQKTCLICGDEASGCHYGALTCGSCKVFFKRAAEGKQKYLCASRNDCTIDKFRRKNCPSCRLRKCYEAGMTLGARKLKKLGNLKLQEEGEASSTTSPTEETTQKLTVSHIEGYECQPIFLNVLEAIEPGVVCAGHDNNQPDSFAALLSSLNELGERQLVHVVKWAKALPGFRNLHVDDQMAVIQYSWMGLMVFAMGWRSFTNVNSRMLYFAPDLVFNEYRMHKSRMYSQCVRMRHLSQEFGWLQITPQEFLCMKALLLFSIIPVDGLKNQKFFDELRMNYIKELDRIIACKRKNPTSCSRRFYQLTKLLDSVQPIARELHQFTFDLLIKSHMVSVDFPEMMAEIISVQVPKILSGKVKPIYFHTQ
SMILES,Potency [1],Potency [2],Potency [3],Potency [4],Potency [5],Potency [6],outcome [7],Potency [8],Potency [9],Potency [10],Potency [11],Potency [12],Potency [13],Potency [14],Potency [15],outcome [16],Potency [17],Potency [18],Potency [19],Potency [20]
BrCBr,inactive,inactive,inactive,inactive,inactive,inactive,inactive,inactive,inactive,inactive,inactive,inactive,inactive,inactive,inactive,inactive,inactive,inactive,inactive,–
Clc1ccc(COC(Cn2ccnc2)c2ccc(Cl)cc2Cl)cc1 (stereo unspecified),inactive,13.3 µM (active),50.8 µM (active) and 60.9 µM (active) and inactive,57 µM (active) and 30.5 µM (active) and 11.9 µM (active),50.8 µM (active) and 27.2 µM (active) and 26.6 µM (active),–,inactive,57 µM (active) and 68.3 µM (active),50.8 µM (active) and 68.3 µM (active) and inactive,inactive,5.31 µM (active),18 µM (active) and 27.2 µM (active) and 6.68 µM (active),45.3 µM (active) and 15.3 µM (active) and 5.96 µM (active),inactive,40.7 µM (active),inactive,–,–,45.3 µM (active) and 48.4 µM (active) and 26.6 µM (active),–
CN(CCCC(O)c1cccnc1)N=O (stereo unspecified),inactive,inactive,inactive,inactive,inactive,inactive,inactive,–,inactive,inactive,–,–,inactive,inactive,inactive,inactive,inactive,inactive,inactive,–
COC(=O)N(C(=O)N1COC2(C(=O)OC)Cc3cc(Cl)ccc3C2=N1)c1ccc(OC(F)(F)F)cc1 (stereo unspecified),inactive,inactive,inactive,inactive,inactive,inactive,inactive,–,inactive,inactive,29.8 µM (active),inactive,inactive,inactive,inactive,inactive,–,–,inactive,–
COc1ccc(OC)c(CC(C)N)c1 (stereo unspecified),inactive,inactive,inactive,inactive,inactive,inactive,inactive,inactive,inactive,inactive,inactive,inactive,inactive,inactive,inactive,inactive,inactive,inactive,inactive,–
N#Cc1ccccc1N,inactive,inactive,inactive,inactive,inactive,inactive,inactive,–,inactive,–,–,inactive,inactive,inactive,inactive,inactive,inactive,inactive,inactive,–
COc1ccc(/C(=C/C(=O)N2CCOCC2)c2ccc(Cl)cc2)cc1OC,inactive,inactive,inactive,68.6 µM (active),–,–,inactive,inactive,inactive,inactive,–,–,inactive,inactive,inactive,inactive,inactive,inactive,inactive,inactive
O=C(CCl)Nc1ccccc1,inactive,27.3 µM (active),61.1 µM (active),inactive,inactive,inactive,inactive,inactive,68.6 µM (active),inactive,–,19.3 µM (active),inactive,inactive,inactive,inactive,inactive,inactive,61.1 µM (active),–
Cc1cccc(OP(=O)(Oc2cccc(C)c2)Oc2cccc(C)c2)c1,inactive,inactive,inactive,inactive,inactive,–,inactive,inactive,inactive,inactive,43.3 µM (active),inactive,inactive,inactive,inactive,inactive,inactive,inactive,inactive,–
COc1cc(N)c(Cl)cc1C(=O)NC1CN2CCC1CC2 (stereo unspecified),inactive,inactive,inactive,inactive,inactive,–,inactive,inactive,inactive,inactive,inactive,–,inactive,inactive,inactive,inactive,inactive,inactive,inactive,–
N#CNC#N,inactive,inactive,inactive,inactive,inactive,–,inactive,–,inactive,inactive,–,–,inactive,inactive,inactive,inactive,inactive,inactive,inactive,–
CC(C)(COCC1CO1)COCC1CO1 (stereo unspecified),inactive,inactive,inactive,inactive,inactive,inactive,inactive,inactive,inactive,inactive,inactive,inactive,inactive,inactive,inactive,inactive,inactive,inactive,inactive,–
N#CCCO,inactive,inactive,inactive,inactive,inactive,inactive,–,–,inactive,inactive,inactive,inactive,inactive,inactive,inactive,inactive,inactive,inactive,inactive,–
O=[N+]([O-])c1cc(Cl)ccc1Cl,inactive,inactive,inactive,inactive,inactive,inactive,inactive,inactive,inactive,inactive,inactive,inactive,inactive,inactive,inactive,inactive,inactive,inactive,inactive,–

# Reference: PubChem BioAssay (Tox21)
